# Assay results from PubChem BioAssay (NCATS).
# “And” between values parts separate entries of the source, which are not always exact repeats. Equal entries are not always repeated. Inconclusive results are not listed. The source made the active and inactive calls. Unless noted, calls come from the whole dose curve; as a rule, active = well fitted curve in the direction sought with a large enough effect; inconclusive = small, poorly fitted or top-dose-only effect, or another doubt; inactive = no such curve, though single readings can be large; an effect the other way counts as inactive or inconclusive.
# Tests used:
# [1] = biological target: Hexokinase-4 (Homo sapiens) + Glucokinase regulatory protein (Homo sapiens) (UniProt P35557+Q14397); assay: qHTS assay for inhibitors of recombinant human GCK-GKRP interaction: HTRF assay (AID 743207);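 note: 0% = DMSO with GCK present and -100% = DMSO wells lacking GCK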
# Sequence of Hexokinase-4 (Homo sapiens) + Glucokinase regulatory protein (Homo sapiens) (P35557 whole entry, looked up): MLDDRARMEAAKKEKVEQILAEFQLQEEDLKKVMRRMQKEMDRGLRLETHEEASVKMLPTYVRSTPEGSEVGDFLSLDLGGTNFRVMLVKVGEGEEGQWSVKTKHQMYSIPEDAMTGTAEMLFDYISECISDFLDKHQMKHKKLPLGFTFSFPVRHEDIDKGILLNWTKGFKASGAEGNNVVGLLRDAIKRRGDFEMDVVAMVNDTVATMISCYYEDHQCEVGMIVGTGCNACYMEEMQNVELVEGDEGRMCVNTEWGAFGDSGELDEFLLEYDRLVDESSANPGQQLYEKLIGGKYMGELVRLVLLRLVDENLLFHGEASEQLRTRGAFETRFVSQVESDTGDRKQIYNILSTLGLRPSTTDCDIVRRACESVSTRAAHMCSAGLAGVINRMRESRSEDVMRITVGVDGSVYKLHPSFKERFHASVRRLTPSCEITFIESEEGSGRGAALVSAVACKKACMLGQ
# Sequence of Hexokinase-4 (Homo sapiens) + Glucokinase regulatory protein (Homo sapiens) (Q14397 whole entry, looked up): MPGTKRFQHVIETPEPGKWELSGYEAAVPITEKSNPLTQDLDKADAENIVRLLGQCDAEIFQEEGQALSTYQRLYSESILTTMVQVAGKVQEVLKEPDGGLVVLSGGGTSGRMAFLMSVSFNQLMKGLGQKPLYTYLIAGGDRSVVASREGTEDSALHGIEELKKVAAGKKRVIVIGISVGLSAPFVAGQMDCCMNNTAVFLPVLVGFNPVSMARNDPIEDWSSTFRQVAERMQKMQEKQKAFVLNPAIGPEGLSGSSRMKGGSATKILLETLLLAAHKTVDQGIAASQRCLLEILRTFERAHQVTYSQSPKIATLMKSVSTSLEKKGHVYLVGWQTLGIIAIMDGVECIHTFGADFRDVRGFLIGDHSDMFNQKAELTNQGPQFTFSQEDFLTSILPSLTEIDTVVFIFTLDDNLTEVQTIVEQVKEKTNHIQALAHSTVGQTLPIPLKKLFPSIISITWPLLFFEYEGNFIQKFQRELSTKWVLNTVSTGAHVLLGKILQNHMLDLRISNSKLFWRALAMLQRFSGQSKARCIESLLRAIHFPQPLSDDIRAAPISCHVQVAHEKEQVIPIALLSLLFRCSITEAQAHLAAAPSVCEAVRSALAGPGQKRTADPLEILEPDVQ
# Method in brief: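 Steps: dispense GCK–GKRP complex (5 nM each, GST- and FLAG-tagged) with 2 uM S6P; pin in compounds; add XL665/Eu-cryptate-labelled antibodies; incubate 60 min at room temperature; read time-resolved FRET at 665 and 615 nm.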
# [2] = qHTS Assay for Identifying Gametocytocidal Compounds (AID 743244); note: potency is the fitted concentration of half-maximal effect;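 for max response: % is set by controls: 0 for no effect and ±100 for the full control effect; actives lower the fluorescent signal which means gametocytes are killed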; conditions: P. falciparum 3D7 stage III-V gametocytes, alamarBlue, 72 h; max response: stronger effect = lower value
# Method in brief: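 Compounds are pinned into medium, gametocytes (stage III–V, 3D7, 20,000 cells/well) added, and plates held 72 h at 37 °C in 5% CO2. AlamarBlue follows for 24 h before fluorescence reading.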
# [3] = qHTS assay for cell viability of HEK293 cells (AID 743288); conditions: ATP luminescence (CellTiter-Glo), 18 h; max response: stronger effect = lower value; note: % is set by controls: 0 for no effect and ±100 for the full control effect; nearly all actives have a fitted effect of over 50% in size
# Method in brief: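 Quantitative high-throughput screen: compounds were pinned onto parental HEK293 cells (2,000 per well) after a minimum 5 h settling at 37 C, incubated 18 h at 37 C, and intracellular ATP measured by luciferase luminescence.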
# [4] = qHTS profiling of the MIPE4 collection as inhibitors of Plasmodium falciparum (3D7) proliferation (AID 743344; call rule not given here;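 note: scaled between DMSO vehicle wells and 0.29 µM artemisinin as full inhibition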); conditions: P. falciparum 3D7 in erythrocytes, SYBR Green DNA fluorescence, 72 h; at 28.5 µM (top of the series) unless noted
# Method in brief: (§1)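 Parasite DNA was quantified by SYBR Green I fluorescence (ex 485, em 535 nm) after overnight lysis in saponin/Triton buffer at room temperature. Cultures at 0.3% parasitemia and 2.5% hematocrit were first exposed to compound for 72 h at 37 C; signals were normalised to artemisinin (0.29 uM) and vehicle wells.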
# [5] = qHTS profiling of the MIPE4 collection as inhibitors of Plasmodium falciparum (DD2) proliferation (AID 743345; call rule not given here); conditions: P. falciparum Dd2 in erythrocytes, SYBR Green DNA, 72 h; at 28.5 µM (top of the series) unless noted
# Method in brief: as §1
# [6] = qHTS profiling of the MIPE4 collection as inhibitors of Plasmodium falciparum (DD2) proliferation (Rep 2) (AID 743346; call rule not given here); conditions: P. falciparum Dd2 in erythrocytes, SYBR Green DNA, 72 h; at 28.5 µM (top of the series) unless noted
# Method in brief: as §1
# [7] = qHTS profiling of the MIPE4 collection as inhibitors of Plasmodium falciparum (HB3) proliferation (AID 743347; call rule not given here;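 note: plate controls were DMSO vehicle wells for no effect and artemisinin wells for full effect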); conditions: P. falciparum HB3 in erythrocytes, SYBR Green DNA, 72 h; at 28.5 µM (top of the series) unless noted
# Method in brief: as §1
# [8] = High-throughput drug toxicity screening in the BPDCN cell line Gen2.2 (AID 1224824; call rule not given here;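 note: cells exposed to compounds for 48 h before reading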); conditions: Gen2.2 BPDCN cells; at 45.8 µM (top of the series) unless noted
# Method in brief: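 Gen2.2, 500 cells/well, phenol red-free RPMI/10% FBS/Pen-Strep; 48 h cpd, 37 °C/5% CO2; CTG lum, 15 min RT. Norm: DMSO = 100%, bortezomib 9.2 uM final = 0%.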
# [9] = High-throughput drug toxicity screening in the BPDCN cell line Cal-1 (AID 1224825; call rule not given here); conditions: Cal-1 BPDCN cell viability, qHTS; at 45.8 µM (top of the series) unless noted
# Method in brief: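 CellTiter-Glo luminescence after 48 h compound exposure; percent activity scaled with DMSO as 100% and bortezomib (9.2 uM final) as 0%. Cal-1 cells seeded at 500/well in RPMI, 10% FBS, no phenol red.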
# [10] = qHTS assay for measurement of the activity of small molecule inhibitors on Zika virus induced Caspase-3 activity in human iPSC derived neural progenitor cells (hNPCs) (AID 1224857); note: % of control where 0% means no effect; nearly all actives have a fitted effect of over 65% in size
# Method in brief: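 Pretreat hNPCs with compound 1 h; infect ZIKV 2 FFU/cell; 6 h 37 C, 5% CO2; Caspase-Glo 3/7, 30 min RT; luminescence; normalize to no-virus and virus-only wells.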
# [11] = qHTS assay for measurement of the activity of small molecule inhibitors on Zika virus induced Caspase-3 activity in human astrocytoma cells (AID 1224859);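 note: plate controls were ZIKV-infected untreated cells for no effect and uninfected cells for full effect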
# Method in brief: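 Human SNB-19 astrocytoma cells in RPMI 1640 with 10% FBS receive compound one hour ahead of Zika virus at 2 FFU/cell. After 6 h infection, caspase-3/7 activity is detected by Caspase-Glo luminescence.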
# [12] = qHTS Screen of the MIPE 4.0 Collection Against Ewings Sarcoma (RDES) (AID 1259252); note: nearly all actives have a fitted effect of over 35% in size; note: potency is the fitted concentration of half-maximal effect
# Method in brief: (§2)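 Dose series incubated 48 h with cells in RPMI plus 5% FBS, glutamine and penicillin/streptomycin; cell viability then quantified via CellTiter-Glo.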
# [13] = qHTS Screen of the MIPE 4.0 Collection Against Ewings Sarcoma (TC32) (AID 1259256); note: nearly all actives have a fitted effect of over 45% in size; note: potency is the fitted concentration of half-maximal effect
# Method in brief: as §2
# [14] = qHTS assay to identify small molecule inhibitors of chordoma cells - UCH-1 (AID 1259355); note: % is set by controls: 0 for no effect and ±100 for the full control effect; nearly all actives have a fitted effect of over 55% in size
# Method in brief: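 Screening used approved and investigational drugs in 15-point titration against 800 seeded cells per well. A fixed combination of auranofin with camptothecin, doxorubicin, rubitecan and topotecan followed compound addition, and growth was scored by CellTiter-Glo after 48hr.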
# [15] = qHTS assay to identify small molecule inhibitors of chordoma cells - UCH-2 (AID 1259356); note: % is set by controls: 0 for no effect and ±100 for the full control effect
# [16] = qHTS Screen of the MIPE 4.0 Collection Against Ewings Sarcoma (TC71) (AID 1259253); note: nearly all actives have a fitted effect of over 40% in size; note: potency is the fitted concentration of half-maximal effect
# Method in brief: as §2
# [17] = qHTS Screen of the MIPE 4.0 Collection Against Ewings Sarcoma (EW8) (AID 1259255); note: nearly all actives have a fitted effect of over 35% in size; note: potency is the fitted concentration of half-maximal effect;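 for viability: 100% = DMSO-treated cells and 0% = medium-only wells without cells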
# Method in brief: as §2
Structure (SMILES),Potency [1],max response [2],max response [3],"parasite growth, % of DMSO control [4]","parasite growth remaining, % of DMSO control (lower = more inhibition) [5]","parasite growth, % of control (lower = inhibition) [6]","growth, % of control [7]","cell viability, % of control (lower = more cytotoxic) [8]",viability (% of control) [9],Potency [10],Potency [11],Potency [12],Potency [13],Potency [14],outcome [15],Potency [2],Potency [16],Potency [17]
CC(C)Cc1ccc(C(C)C(=O)O)cc1 (stereo unspecified),inactive,19.9% (inactive) and 9.6% (inactive),-10% (inactive),112% [at 9.64 µM],99.8% [at 9.64 µM],162% [at 9.64 µM],94.2% [at 9.64 µM],116% [at 23.2 µM],113% [at 23.2 µM],inactive,inactive,inactive,inactive,inactive,inactive,,,
O=C1c2c(O)ccc(O)c2C(=O)c2c(NCCNCCO)ccc(NCCNCCO)c21,inactive,,,0.962%,1.83%,5.92%,0.795%,6.11%,2.98%,inactive,inactive,0.166 µM (active),inactive,,,7.94 µM (active) and 1.41 µM (active),0.0935 µM (active),
COc1ccc2[nH]cc(CCNC(C)=O)c2c1,inactive,6.15% (inactive) and 3.87% (inactive),-9.99% (inactive) and -9.18% (inactive) and -3.1% (inactive),89.5% and 101%,107% and 104%,89.3% and 83%,79.2% and 70.9%,132%,65.3%,inactive,inactive,1.18 µM (active),3.32 µM (active),,inactive,,1.05 µM (active),
CCCCc1oc2ccccc2c1C(=O)c1cc(I)c(OCCN(CC)CC)c(I)c1,inactive,,,6.22%,6.54%,19.3%,8.19%,84.7%,8.13%,inactive,inactive,8.33 µM (active),8.33 µM (active),,inactive,,,9.35 µM (active)
Nc1nc2c(ncn2COC(CO)CO)c(=O)[nH]1,inactive,-13.4% (inactive) and 3.21% (inactive),,91.1%,92.5%,84.9%,49%,5.03%,3.13%,inactive,inactive,26.4 µM (active),inactive,inactive,inactive,,,
COc1ccc(CCN(C)CCCC(C#N)(c2ccc(OC)c(OC)c2)C(C)C)cc1OC (stereo unspecified),inactive,,0.749% (inactive),,,,,96.5% [at 92.2 µM],105% [at 92.2 µM],inactive,inactive,inactive,,,,,,inactive
Cc1cn([C@H]2C[C@H](N=[N+]=[N-])[C@@H](CO)O2)c(=O)[nH]c1=O,inactive,21.9% (inactive) and 0.942% (inactive) and 16% (inactive),-21.7% (inactive),412%,109%,117%,588%,59.6%,78.5%,inactive,inactive,inactive,inactive,inactive,inactive,,,
COC(=O)Nc1nc2ccc(C(=O)c3cccs3)cc2[nH]1,inactive,22.4% (inactive) and 23.7% (inactive),,54.5%,93.5%,91.6%,80%,19.7%,10.7%,inactive,inactive,0.0037 µM (active),inactive,,inactive,,0.0118 µM (active),
N[C@@H](Cc1c[nH]c2ccc(O)cc12)C(=O)O,inactive,,3.87% (inactive),101%,101%,132%,99.6%,126%,35.8%,inactive,inactive,inactive,,inactive,inactive,,inactive,inactive
CCOC(=O)c1ncn2c1CN(C)C(=O)c1cc(F)ccc1-2,inactive,,,,,,,100%,17.4%,inactive,inactive,inactive,13.2 µM (active),inactive,inactive,,,
COc1ccc(C2CNC(=O)C2)cc1OC1CCCC1 (stereo unspecified),inactive,,,109%,101%,116%,98.4%,170%,117%,inactive,inactive,inactive,inactive,inactive,inactive,,inactive,inactive
O=C(c1ccc(OCCN2CCCCC2)cc1)c1c(-c2ccc(O)cc2)sc2cc(O)ccc12,inactive,,,7.18%,32.9%,20.8%,9.13%,67.1%,40.4%,inactive,inactive,2.35 µM (active),8.33 µM (active),inactive,inactive,,,
O=c1[nH]cc(F)c(=O)[nH]1,inactive,14.8% (inactive) and 3.27% (inactive),-0.211% (inactive),,18.8%,,,118%,29.1%,inactive,inactive,5.26 µM (active),9.35 µM (active),inactive,inactive,,,
CCN1CCCC1CNC(=O)c1cc(S(=O)(=O)CC)c(N)cc1OC (stereo unspecified),inactive,,,93.7%,99.9%,50.9%,101%,143%,55.1%,inactive,inactive,inactive,,,,,inactive,20.9 µM (active)
Cn1c(=O)c2c(ncn2C)n(C)c1=O,inactive,,0.413% (inactive) and -8.15% (inactive),91.2%,96.6%,81.8%,103%,150%,116%,inactive,inactive,inactive,inactive,,inactive,,,
